Most compounds without a hit are left out; they make up all but 2% or so of the library.
sPLA2-III inh – Blocks human group III sPLA2 activity | Q9NZ20 | QFRET BODIPY PC-A2 liposome hydrolysis, fluorescence | inhibition, % at 12.2 µM | 370,000 tested, 0.56% active;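 active means inhibition above mean plus 3 SD of compounds lying within the high and low control bounds, cut at about 19% in these data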
DAGLB inhibitor – blocks human DAGLB lipase activity. AID 504411. 340,000 tested, 0.059% active. inhibition, % at 5.17 µM. Q8NCG7. HEK293T DAGLB membrane lysate, EnzChek fluorogenic substrate; in the data active means inhibition above about 34%
ARNT-TACC3 inh – disrupts binding between human ARNT and TACC3; AID 623870; AlphaScreen His-ARNT PAS-B/GST-TACC3 binding, luminescence; TACC3 fragment carries E629A point mutation; 390,000 tested, 0.66% active; Q9Y6A5; inhibition, % at 9.99 µM;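 active means mean inhibition of replicates at least 50% and at least half of replicates each reaching 50%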
Neddyl block – blocks human cullin neddylation; TR-FRET cullin neddylation, biochemical; inhibition, % at 25 µM; 360,000 tested, 0.58% active; in the data active means inhibition above about 36%
NadD inh – inhibitors of Staphylococcus aureus NadD | purified NadD enzyme, colorimetric absorbance read-out | inhibition, % at 20 µM | 360,000 tested, 0.78% active; in the data active means inhibition above about 26%
Neddyl inh conf – cullin neddylation inhibition, confirmation; shares compounds with Neddyl block; TR-FRET cullin neddylation biochemical assay; calls only at 25 µM; 1,800 tested, 13% active; in the data active means inhibition above about 40%;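 further: neddylation substrate is the cullin 1 ring ligase complex with SKP2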
Hits are given with their value.

Screening Cc1ccc(/C=N\NC(=O)Cn2c(C)nc3ccccc32)o1 returned sPLA2-III inh inactive, DAGLB inhibitor inactive, ARNT-TACC3 inh inactive, Neddyl block inactive and NadD inh inactive.
For CC(=O)N(C)C[C@@H]1Oc2cc(-c3ccccc3C)ccc2S(=O)(=O)N([C@H](C)CO)C[C@@H]1C the results were ARNT-TACC3 inh inactive.
For COc1ccc2[nH]c(C(=O)O)c(NS(=O)(=O)c3ccc(OC)c(OC)c3)c2c1 the results were sPLA2-III inh inactive, DAGLB inhibitor inactive, ARNT-TACC3 inh inactive, Neddyl block 44, NadD inh inactive and Neddyl inh conf active.
Screening CCOC(=O)N1CCN(S(=O)(=O)c2ccc(C(=O)Nc3nnc(CC)o3)cc2)CC1 returned sPLA2-III inh inactive, DAGLB inhibitor inactive, ARNT-TACC3 inh inactive, Neddyl block inactive and NadD inh inactive.
C[C@H](CO)N1C[C@H](C)[C@H](CN(C)C(=O)Nc2cccc3ccccc23)Oc2ccc(NC(=O)Nc3ccc4c(c3)OCO4)cc2C1=O was read as ARNT-TACC3 inh inactive.
`O=C1CSC(=S)N1N=Cc1c(O)ccc2ccccc12` gave sPLA2-III inh inactive, DAGLB inhibitor inactive, ARNT-TACC3 inh 68, Neddyl block inactive and NadD inh 34.
For Cc1cc(-c2ccccc2)nc(N(C)NC(=O)c2c(F)cccc2F)c1S(C)(=O)=O the results were sPLA2-III inh inactive, DAGLB inhibitor inactive, ARNT-TACC3 inh inactive, Neddyl block inactive and NadD inh inactive.
For COC(=O)c1[nH]c2cccc(OC)c2c1NC(=O)CN1CCN(c2cccc(OC)c2)C(C)C1 (configuration not stated) the results were sPLA2-III inh inactive, DAGLB inhibitor inactive, ARNT-TACC3 inh inactive, Neddyl block 48 and NadD inh inactive.
`CCC(=O)N(C)C[C@@H]1Oc2ncc(C3=CCCC3)cc2C(=O)N([C@@H](C)CO)C[C@H]1C` gave ARNT-TACC3 inh inactive.
For CO[C@@H]1CN(C)C(=O)c2cc(NC(=O)C3CCCC3)ccc2OC[C@@H](C)N(CCC(F)(F)F)C[C@H]1C the results were ARNT-TACC3 inh inactive.
`CCN(CC(=O)NCc1cccs1)C(=O)/C=C/c1cc(OC)c(OC)c(OC)c1` gave sPLA2-III inh inactive, DAGLB inhibitor inactive, ARNT-TACC3 inh inactive, Neddyl block 39, NadD inh inactive and Neddyl inh conf active.
`CCOC(=O)Nc1c(C(=O)OC)[nH]c2cccc(OC)c12` gave sPLA2-III inh inactive, DAGLB inhibitor inactive, ARNT-TACC3 inh inactive, Neddyl block 42, NadD inh inactive and Neddyl inh conf inactive.
O=c1oc2ccccc2c(NC2CCCCC2)c1NS(=O)(=O)c1ccc(F)cc1 was read as sPLA2-III inh inactive, DAGLB inhibitor inactive, ARNT-TACC3 inh inactive, Neddyl block inactive and NadD inh inactive.
C/C(=N\NC(=O)c1cc(Br)ccc1O)c1cccc(NC(=O)c2ccccc2F)c1 was read as sPLA2-III inh inactive, DAGLB inhibitor inactive, ARNT-TACC3 inh inactive, Neddyl block 54, NadD inh inactive and Neddyl inh conf inactive.
Screening Oc1ccc(C23CC4CC(CC(C4)C2)C3)cc1O returned sPLA2-III inh inactive, DAGLB inhibitor inactive, ARNT-TACC3 inh inactive, Neddyl block inactive and NadD inh 35.
Screening COc1ccc(CCNC(=O)C23CCC(C)(C(=O)C2Br)C3(C)C)cc1OC (configuration not stated) returned sPLA2-III inh inactive, DAGLB inhibitor inactive, ARNT-TACC3 inh 49, Neddyl block inactive and NadD inh inactive.
`NC(N)=N/N=C/c1cc([N+](=O)[O-])ccc1O` gave sPLA2-III inh inactive, DAGLB inhibitor inactive, ARNT-TACC3 inh inactive, Neddyl block inactive and NadD inh inactive.
COc1cccc(NC(=O)N(C)C[C@@H]2Oc3cc(C#Cc4ccc(F)cc4)ccc3S(=O)(=O)N([C@@H](C)CO)C[C@@H]2C)c1 was read as ARNT-TACC3 inh inactive.
`Cc1ccc(Cl)cc1NC(=O)C(=O)N/N=C/c1ccc2c(c1)OCO2` gave sPLA2-III inh inactive, DAGLB inhibitor inactive, ARNT-TACC3 inh inactive, Neddyl block 38.9, NadD inh inactive and Neddyl inh conf inactive.
For COCc1cn(CC[C@@H]2CC[C@@H](NC(=O)c3ccncc3)[C@@H](CO)O2)nn1 the results were ARNT-TACC3 inh inactive.
For COc1ccc2cc(C(=O)C3CCCN(Cc4cnc(N5CCOCC5)s4)C3)ccc2c1 (configuration not stated) the results were sPLA2-III inh inactive, DAGLB inhibitor inactive, ARNT-TACC3 inh inactive, Neddyl block 42.2, NadD inh inactive and Neddyl inh conf inactive.
Screening CCc1nn2c(N(C)CCO)cc(C)nc2c1-c1ccc(F)cc1 returned sPLA2-III inh inactive, DAGLB inhibitor inactive, ARNT-TACC3 inh inactive, Neddyl block 43.6, NadD inh inactive and Neddyl inh conf inactive.

Source: PubChem
